Measurements from ChEMBL document CHEMBL1857833, “Screening and optimization of specific chemical series against human African Trypanosomiasis (HAT)”.
Several values for one entry are separate records, joined by “and”; a condition that tells them apart may be missing. Equal values may be shown once. In all, about 4,400 compounds went through this assay and about 390 (8.9%) showed an effect of 50% or more. This excerpt belongs to a sample that is enriched for strong results.

What follows are molecules tested on Trypanosoma brucei (assay: DNDI: Inhibition of Human African Trypanosomiasis, SBRI 427, in vitro at 2 ug.mL-1).
Format: functional

| Compound | % inhibition |
| --- | --- |
| Cc1ccc(/C(=N/O)NC2CCc3ccccc32)c(Oc2cccc(F)c2)n1 (stereo unspecified) | 23% |
| Fc1cccc(-c2nc(CNC3C[C@H]4CC[C@@H]3C4)co2)c1 (stereo partly specified) | -5% |
| Cc1ccccc1-c1nc(CN(C)C2CCN(Cc3ccccc3)C2)co1 (stereo unspecified) | 8% |
| CCOc1cccc(-c2nc(CN3CCCCC3)co2)c1 | -5% |
| COc1cccc(-c2nc(Cn3nc(N)cc3C)co2)c1 | 18% |
| CC(C)COc1ncccc1/C(=N/O)Nc1ccccc1 | 5% |
| O/N=C(\NC1CCCCC1)c1ccnc(Oc2ccc(F)c(F)c2)c1 | 99% |
| CCc1ccc(Oc2ccc(/C(N)=N/O)cn2)cc1 | 20% |
| O/N=C(/c1cccnc1Oc1ccc(F)cc1Cl)N1CCCCCC1 | 11% |
| O/N=C(/c1ccc(Oc2c(F)c(F)cc(F)c2F)nc1)N1CCN(c2ccc(F)cc2)CC1 | 22% |
| CN(/C(=N\O)c1ccnc(Oc2ccc(F)c(F)c2)c1)C1CCCCC1 | 35% |
| C=CCN(Cc1coc(-c2cccc(OC)c2)n1)c1ccccc1 | 35% |
| c1ccc(CN2CCC(NCc3coc(-c4cccc5ccccc45)n3)CC2)cc1 | 66% |
| Cc1ccc(Oc2ncccc2/C(=N/O)NCc2c(F)cccc2F)cc1 | 98% |
| COc1ccc(Oc2cc(/C(=N/O)N3CCN(c4ccccc4)CC3)ccn2)cc1 | 22% |
| Cc1cccc(-c2nc(CN(C)CC#N)co2)c1 | 4% |
| Cc1cc(C)cc(CN/C(=N\O)c2ccc(C)nc2Oc2cc(C)cc(C)c2)c1 | 41% |
| O/N=C(\NCc1c(F)cccc1F)c1cccnc1Oc1ccc(F)cc1 | 94% |
| COc1ccc(-c2nc(CN(C)Cc3cccc4ccccc34)co2)cc1 | -11% |
| COc1cccc(-c2nc(CN(CCN(C)C)Cc3ccccc3)co2)c1 | 23% |
| C=CCc1ccc(Oc2nc(C)ccc2/C(=N/O)NCc2ccc(OC)cc2)c(OC)c1 | 22% |
| Cc1cccc(Oc2nc(C)ccc2/C(=N/O)N2CCSCC2)c1 | 1% |

| Compound | % inhibition |
| --- | --- |
| CSc1ccc(Oc2ccc(/C(=N/O)NC3CC(C)CC(C)(C)C3)cn2)cc1 (stereo unspecified) | -8% |
| C=CCN1CCN(/C(=N\O)c2cccnc2OCC(F)(F)F)CC1 | 7% |
| CCCCN(CCC#N)Cc1coc(-c2ccccc2C)n1 | -4% |
| COc1ccccc1CN/C(=N\O)c1ccc(C)nc1OCc1cccc(F)c1 | -8% |
| Fc1cccc(-c2nc(CNCc3ccc(OC(F)(F)F)cc3)co2)c1 | 7% |
| Cc1ccccc1-c1nc(CNCCN2CCOCC2)co1 | 6% |
| CCOC(=O)C1CCCN(Cc2coc(-c3ccccc3Cl)n2)C1 (stereo unspecified) | 4% |
| COc1ccc(Oc2ncccc2/C(=N/O)n2ccnc2C)cc1 | -2% |
| CCOc1ccccc1CN/C(=N\O)c1cccnc1OCc1ccccc1F | 55% |
| CC(C)Oc1ccccc1Oc1ncccc1/C(=N/O)NC1CCCCC1 | 99% |
| CN(/C(=N\O)c1cccnc1Oc1ccc(F)cc1Cl)C1CCCCC1 | 7% |
| CN(Cc1coc(-c2ccc(C(F)(F)F)cc2)n1)c1ccccc1 | 1% |
| O/N=C(\NC1CCCC1)c1ccc(Oc2c(F)c(F)cc(F)c2F)nc1 | 99% |
| CN1CCCC1CCNCc1coc(-c2ccc(Br)cc2)n1 (stereo unspecified) | 97% |
| CCOc1ccccc1-c1nc(CNC2CCCCCCCCCCC2)co1 | 99% |
| CCOc1ccccc1CN/C(=N\O)c1cccnc1Oc1ccc(C(C)C)cc1 | 99% |
| Cc1ccc(-c2nc(CN3CCN(C/C=C/c4ccccc4)CC3)co2)cc1 | 8% |
| COc1ccccc1CN/C(=N\O)c1ccc(C)nc1Oc1cc(Cl)ccc1Cl | 100% |
| O/N=C(/c1ccnc(Oc2cccc3cnccc23)c1)N1CCN(c2ccccc2)CC1 | 7% |
| O/N=C(\NCC1CC1)c1cccnc1Oc1ccc2ccccc2c1 | 99% |
| O/N=C(/c1ccc(Oc2cccc3cccnc23)nc1)N1CCN(c2ccccc2)CC1 | -27% |
| Cc1ccc(-c2nc(CNC(C)C3CCCCC3)co2)cc1 (stereo unspecified) | 25% |

| Compound | % inhibition |
| --- | --- |
| Cc1cc(Oc2ccc(/C(=N/O)N3CC(C)CC(C)C3)cn2)cc(C(C)C)c1 (stereo unspecified) | 4% |
| CC(C)c1ccc(Oc2ncccc2/C(=N/O)NCc2c(F)cccc2F)cc1 | 100% |
| C=CCc1ccc(Oc2cc(/C(=N/O)NCc3ccncc3)ccn2)c(OC)c1 | 23% |
| Cc1ccc(/C(=N/O)NCc2c(F)cccc2F)c(OCc2ccc(C(C)C)cc2)n1 | 16% |
| Cc1ccc(Oc2ncccc2/C(=N/O)NCc2ccccc2)c2c1CCC2 | 99% |
| Fc1cccc(-c2nc(CN3CCN(c4ncccn4)CC3)co2)c1 | 6% |
| Cc1ccc(/C(=N/O)NCc2ccco2)c(Oc2cc(Cl)ccc2Cl)n1 | 62% |
| COc1ccc(Oc2nc(C)ccc2/C(=N/O)NCc2ccc(C)o2)cc1 | 16% |
| Cc1ccc(/C(=N/O)NCC2CC2)c(Oc2ccc3ccccc3c2)n1 | 17% |
| Cc1cc(C)cc(Oc2nc(C)ccc2/C(=N/O)NC2CC(C)CC(C)(C)C2)c1 (stereo unspecified) | -4% |
| CSc1ccc(Oc2nc(C)ccc2/C(=N/O)NC2CCCCC2)cc1 | 1% |
| Cc1cn(Cc2coc(-c3ccc(F)cc3)n2)cn1 | 9% |
| Cc1cccc(Oc2ccc(/C(=N/O)NC3CCc4ccccc43)cn2)c1 (stereo unspecified) | 10% |
| CCOc1cccc(-c2nc(CN3CCCN(C)CC3)co2)c1 | 2% |
| O/N=C(\NC1CCCCC1)c1cccnc1Oc1c(F)cccc1F | 99% |
| CCOc1cccc(-c2nc(Cn3ccnc3CC)co2)c1 | -10% |
| O/N=C(\NC1CCCC1)c1cccnc1Oc1ccccc1F | 96% |
| Cc1ccccc1-c1nc(Cn2ncc3c2CCCC3)co1 | -16% |
| Brc1ccc(-c2nc(CNC3CCN(Cc4ccccc4)CC3)co2)cc1 | 58% |
| CCOc1ccc(-c2nc(CNCc3ccc(C(F)(F)F)cc3)co2)cc1 | -13% |
| N#CCCN(Cc1coc(-c2cccc(F)c2)n1)CC1CCCO1 (stereo unspecified) | -9% |
| CC(C)c1ccc(Oc2ncccc2/C(=N/O)N2CCC=N2)cc1 | -4% |

| Compound | % inhibition |
| --- | --- |
| Cc1ccc(CN/C(=N\O)c2ccnc(Oc3cccc4c3CCCC4)c2)o1 | 40% |
| CCC(C)(C)N/C(=N\O)c1ccc(Oc2cccc(C)c2)nc1 | 67% |
| COc1ccc(Oc2cc(/C(=N/O)NCc3ccncc3)ccn2)cc1 | 9% |
| Clc1ccccc1-c1nc(CNCCc2ccccc2)co1 | -15% |
| Cc1ccc(CNCc2coc(-c3ccccc3Br)n2)o1 | 3% |
| Cc1ccc(/C(=N/O)NCC2CC2)c(Oc2ccc3oc4ccccc4c3c2)n1 | 5% |
| O/N=C(\NCC1CCCO1)c1cccnc1OCC1CCCCC1 (stereo unspecified) | 5% |
| COc1ccc(-c2nc(CNCc3ccc(OC)cc3OC)co2)cc1 | 4% |
| CCC(C)(C)N/C(=N\O)c1cccnc1Oc1ccc(-n2cncn2)cc1 | 45% |
| Cc1cccc(CNCc2coc(-c3cccc(C)c3)n2)c1 | -10% |
| Cc1ccc(/C(=N/O)NCC2CCCCC2)c(OCc2ccccn2)n1 | 43% |
| Cc1ccc(/C(=N/O)N2CCSC2)c(Oc2ccc3oc4ccccc4c3c2)n1 | 14% |
| O/N=C(\NCCN1CCOCC1)c1ccc(Oc2ccc(Cl)cc2)nc1 | -2% |
| Cc1cc(C)cc(Oc2nc(C)ccc2/C(=N/O)NCC2CCCCC2)c1 | 14% |
| CC1CC(C)CN(Cc2coc(-c3ccc(Br)cc3)n2)C1 (stereo unspecified) | -5% |
| COc1ccc(-c2nc(CNCC3CCCO3)co2)cc1 (stereo unspecified) | -10% |
| CCC(NCc1coc(-c2ccccc2Br)n1)c1ccccc1 (stereo unspecified) | -20% and -22% |
| CCCN/C(=N\O)c1cccnc1Oc1ccc2ccccc2c1 | 25% |
| CCc1ccc(Oc2ccc(/C(=N/O)NC3CC3)cn2)cc1 | 8% |
| Cc1ccc(/C(=N/O)NC2CCC(C)CC2)c(OCc2ccccn2)n1 (stereo unspecified) | 100% |
| O/N=C(\NCc1cccnc1)c1cccnc1Oc1ccc(Cl)cc1 | 4% |
| COc1cc(C)ccc1Oc1nc(C)ccc1/C(=N/O)NCC1CCCO1 (stereo unspecified) | 15% |

| Compound | % inhibition |
| --- | --- |
| CCC(C)(C)N/C(=N\O)c1ccc(Oc2ccc(F)cc2)nc1 | 27% |
| Cc1ccc(-c2nc(CN3CCN(c4cc(C)nc5ccccc45)CC3)co2)cc1 | 12% |
| CN(Cc1ccco1)/C(=N\O)c1ccc(Oc2c(F)c(F)cc(F)c2F)nc1 | -10% |
| COc1cc2c(cc1OC)C(C(C)C)N(Cc1coc(-c3ccc(F)cc3)n1)CC2 (stereo unspecified) | 5% |
| O/N=C(\NCC1CCCO1)c1ccc(Oc2c(F)c(F)cc(F)c2F)nc1 (stereo unspecified) | 25% |
| C=CCN(CC=C)Cc1coc(-c2cccs2)n1 | -3% |
| Cc1cc(Oc2ccc(/C(=N/O)NC3CCC(C)CC3)cn2)cc(C(C)C)c1 (stereo unspecified) | 19% |
| Cc1ccccc1CN/C(=N\O)c1cccnc1Oc1cc(Cl)ccc1Cl | 99% |
| COC(=O)C1CCN(/C(=N\O)c2ccc(Oc3ccc(C)cc3C)nc2)CC1 | 11% |
| COc1ccc(-c2nc(CNCc3cccc(OC)c3)co2)cc1 | -15% |
| CN(Cc1cccnc1)Cc1coc(-c2ccc(Cl)cc2Cl)n1 | 36% |
| COc1ccc(CN/C(=N\O)c2cccnc2Oc2ccccc2SC)cc1 | 16% |
| O/N=C(\NCc1ccccc1)c1cccnc1Oc1c(F)c(F)cc(F)c1F | 10% |
| Cc1nccn1/C(=N\O)c1ccnc(Oc2cccc3cnccc23)c1 | 14% |
| CCC(CC)N/C(=N\O)c1ccc(Oc2c(F)c(F)cc(F)c2F)nc1 | 19% |
| Cc1ccc(/C(=N/O)NC2CC(C)CC(C)(C)C2)c(Oc2ccc(Cl)cc2-c2ccno2)n1 (stereo unspecified) | 16% |
| COC(=O)c1cn(Cc2coc(-c3ccc(Br)cc3)n2)cn1 | 16% |
| CC(C)CN/C(=N\O)c1cccnc1Oc1ccccc1 | 17% |
